Laboratory results as given in the supplement of paper PMC11417369.
In all, about 25,000 sequences were measured (“ln(normalized median fluorescence intensity)”: median about 6.7, highest 2% from about 10 on). For the sample, the highest values were picked, then their nearest neighbours and some sequences at random.

These sequences were tested on PfHDP1 homeodomain (GST-tagged) (assay: gcPBM binding intensity (ln(normalized median fluorescence intensity)); higher = stronger DNA binding).
In short: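 Using an Agilent 4 × 180k array, primer-extended double-stranded 36-bp intergenic genomic probes and negative controls were exposed for 1 h to GST-fused P. falciparum DNA-binding domains expressed in E. coli. Binding was carried out in 1× PBS with 1% milk, 0.2 mg/ml BSA, 0.5% salmon testes DNA and 0.03% Triton X-100, and protein was detected with Alexa488 anti-GST antibody and a 488 nm scan. Binding intensity is the highest Masliner-normalised natural-log median intensity across replicate spots of either probe orientation.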

Row | Sequence | gcPBM binding intensity (ln)
1 | TGCTGTATATTTTTCTGTACACATTTATATATTCCA [XGTACX_site6244] | 6.65
2 | CACATAAATAATTAAACACACATTGTTCTAGACAAT [CACACA_site2378] | 6.51
3 | TTTTTAAAAAATAAGAAAAAATAAATATATTACAAA [XGTACX_negctrl_site191] | 6.58
4 | TTTTTTTTTTTTAATACACACATATTTATATTTATT [CACACA_site7802] | 6.63
5 | AAATAAAAAGGGTGCACACAAAAATATATATATATA [CACACA_site1728] | 10.4
6 | TGCACAAAGTTATGCACACACCTAAAATTAATTTTT [CACACA_site7385] | 10.5
7 | GCACAAATATATATATATATATATATATATATATAT [GTGCAC_negctrl_site661] | 9.39
8 | AAAATTTAATATAATGCACACATAAAACAAAAACAA [CACACA_site8071] | 9.14
9 | TTATGTTGTAAATGCACACATACATAAACTCAGTTT [CACACA_site5639] | 10.5
10 | GTAGGCATTAAAAAATGTACAAAATATTATGAATTG [XGTACX_site1615] | 6.32
11 | AAATTTATATATAGTTGTACAAAAATATGTTTCGTA [XGTACX_site4801] | 6.62
12 | ATGATATGCAATTTAGTGCATAACAAAATTGGTATA | 10.5
13 | TTGAACTCTCTTACGCGTACGTGTTATTATGAAAAT [XGTACX_site6265] | 6.73
14 | TATTATAATATATTTGTGCACATAATACCTCCGCTA [GTGCAC_site9570] | 10.9
15 | TATATTTAGAATACAATCTTAAAGTTGAAATAAAAT [CACACA_negctrl_site1292] | 6.03
16 | CATATAGATTTGTTCACACACACACTAAAAAAAAAA [CACACA_site7212] | 6.7
17 | AATAATACACAATTTTGTACGTATTTAAAATATATT [XGTACX_site45] | 6.74
18 | AAAAAATTATAAAAGTGTACATATATATATATATAT [XGTACX_site154] | 9.48
19 | AATTAAAAAATTTATGCACACTTTAAAAAAAAAAAA [CACACA_site5962] | 9.66
20 | ACCAATAAATATTTGGTGCATACATATATATATATA | 10.5

Row | Sequence | gcPBM binding intensity (ln)
21 | ATATAAAGGTTTATTAGTACACATTAGAATACTTTT [XGTACX_site4492] | 6.22
22 | AAATGTGAACTATAATAATTTCAACGTCTGATATAA [TGCATGCA_negctrl_site440] | 5.94
23 | TTGTGGATTTTGTGCGCACACACATGCAAAAAGAAA [CACACA_site1147] | 9.58
24 | CTACTTAATATTTGTACACACATATTTAACCTACTA [CACACA_site5725] | 7.02
25 | GTTAGGATAGATTAGACATGCACATAAATGCACTTC [TGCATGCA_site561] | 10.6
26 | TTTTGAAAAAATTTTTATAAAAGAATAAAATTATTA [XGTACX_negctrl_site570] | 6.06
27 | ATAATATTATACTTTGCACACATCTGAAATGACATA [CACACA_site3952] | 10.4
28 | AAGAAAAACAATGAGATAAAGAAGAGAAAATATGTC [TGCATGCA_negctrl_site415] | 6.88
29 | TATGTGTATAATAAAAGTACATATATTATTATATAA [XGTACX_site8556] | 6.35
30 | GTATATTAATAAACATGTACACAATTTATTTATATT [XGTACX_site1012] | 6.6
31 | AAATAATTAGCTATTTGTACATATATACATATTTAT [XGTACX_site4652] | 6.37
32 | AATATACGAAATTGTGCACACATATATTTATGTATG [CACACA_site1510] | 10.8
33 | CACTTTAATTTATGCACACATATGGAACAACAGCCA [CACACA_site994] | 10.6
34 | AAATTCATAAAAATATTTTATAATTATATATAGAAT [TGCATGCA_negctrl_site343] | 6.34
35 | CAAATAGCTAGCTGTGCACACAAACATATTTTCCAA [CACACA_site879] | 11
36 | TATCAAAATAAATGCACACAAATTGCACATATCTAT [CACACA_site1097] | 10.7
37 | TTCCCAACATGATATTGTACATTTAATTATAATTAA [XGTACX_site7029] | 7.08
38 | ATATTTATAAATTGCACACAAATAATAACATTATAT [CACACA_site5322] | 10.6
39 | TAATTCACATTTTATACACACATTCGAACCTTTTTT [CACACA_site3341] | 6.88
40 | ATATATCATATTATAGTGCATTTATAATAATATTAT | 8.51

Row | Sequence | gcPBM binding intensity (ln)
41 | GTCGAGGATATATAAAGTACATATATATATATGATA [XGTACX_site1128] | 6.41
42 | ATTATGAAATATCGTGCACACACGAATAATATAAGA [CACACA_site1294] | 9.49
43 | AATACAAACCAAAAAGTAAATACATCAACATGATCA [CACACA_negctrl_site140] | 6.26
44 | TATGAAATATCGTGCACACACGAATAATATAAGAAT [CACACA_site4842] | 9.21
45 | ATAGGCACTTTTTGCACACGTATGAATAACAAAATA [CACACA_site5069] | 10.4
46 | AGTAGTCTGGAGAAGAGTACATAGTATCTGGTAGCT [XGTACX_site2017] | 6.4
47 | TGTCCAATTTATTGTGCACACCTCAAAAGTGGGTAA [CACACA_site3826] | 11.1
48 | TTGTTCTTTTGAAAGGTGCAAAAGAAAAATAATTAA | 9.53
49 | TATATACATATATATACACACATATATATATTTTAT [CACACA_site3788] | 6.65
50 | TAATGTACATAAACCGCACACATATAAAAAAATAAA [CACACA_site2851] | 6.79
51 | AATTATATAAGCCACGCATGTGTGCATAAAAATACA [TGCATGCA_site114] | 10.9
52 | ATATATAATAAATACACACACATGTATTTATAAATA [CACACA_site5135] | 6.8
53 | ATTTTAAATATTTGTGGTACCCCTTTTTTGTAACAA [XGTACX_site5590] | 6.71
54 | TACCAATGCATAACGGTGCAAAAAAATAAGGAATAA | 10.3
55 | TATATATGTATATGTGTGCACCTTATTTCTTTTATT [GTGCAC_site9513] | 9.55
56 | GGCGTATGTGTATATACACACCCACGTATATATATA [CACACA_site9046] | 8.02
57 | AACATAAATTACTTTTTACACACTAATATAAAATAC [CACACA_site8297] | 6.54
58 | CCTCATCCACTATGCACACAAAAAAGAAATACACTA [CACACA_site3422] | 9.52
59 | ATTATATTTATGTTGGTGCATTATACATGAAATTTA | 10.5
